# Inconclusive results are not listed. Activity calls are given as the source filed them. The call rests on the fitted dose curve; in most records, active means well fitted cell-killing curve with a large enough effect; inconclusive means small, poorly fitted or top-dose-only effect; inactive means flat fitted curve, though single readings scatter.
# Assay: Cell Viability - LYMP2-025 (AID 976)
# Conditions: LYMP2-025 lymphoblastoid cell viability; series mostly up to 92.2 µM
# Source text: NIH Chemical Genomics Center [NCGC]
# NIH Molecular Libraries Screening Centers Network [MLSCN]
# National Institutes of Environmental Health Sciences [NIEHS]
# National Toxicology Program [NTP]
# We have developed a 1536-well cell-based assay for quantitative high throughput screening (qHTS) against a number of cell lines to determine in vitro cytotoxicity of small molecules. This particular assay uses a human lymphoblastoid cell line (LYMP2-025) purchased from Coriell Institute for Medical Research.
# NCGC Assay Protocol Summary:
# The CellTiter-Glo luminescent cell viability assay (Promega) is a homogeneous method to measure the number of viable cells in culture. The end point readout of this assay is based on quantitation of intracellular ATP, an indicator of metabolic activity, using the luciferase reaction. Luciferase catalyzes the oxidation of beetle Luciferin to oxyluciferin and light in the presence of ATP. The luminescent signal is proportional to amount of ATP present.
# Using the CellTiter-Glo luminescent cell viability assay, the amount of cellular ATP was measured in the lymphoblastoid cell line with complete culture medium following compound treatment for 24 hours. The assay was performed in opaque white Kalypsys 1536-well plates. In the screen, tetraoctylammonium bromide was used as positive control. Library compounds were measured for their ability to cause acute toxicity in the cell line, as reflected by a decrease in intracellular ATP levels, in a concentration-dependent manner. […] AC50 values were determined from concentration-response data modeled with the standard Hill equation.
# qHTS protocol for CellTiter Glo lymphoblastoid cellular assay
# [Step] [Parameter] [Value] [Description]
# 1. Reagent; 5 uL; 2500 lymphoblastoid cells/well
# 2. Time; 5 hr; 37 C incubation
# 4. Controls; 23 nL; Tetraoctylammonium bromide 6.4pM to 92 uM
# 5. Time; 24 hr; 37 C incubation
# 6. Reagent; 5 uL; CellTiter Glo reagent
# 7. Time; 30 min; Room Temperature
# 8. Detection; Luminescence; Viewlux plate reader
# Keywords: cell viability, cytotoxicity, lymphoblastoid cell line, luminescence, NTPHTS, NTPHTS_NCGC, NIEHS, DSSTox, MLSMR, MLSCN, NIH Roadmap, qHTS, NCGC
# Potency means the concentration at half of the fitted maximal effect.
row,Structure (SMILES),Potency
1,O=C(CCl)c1ccccc1,12.6 µM (active)
2,[CH3][Hg][Cl],7.94 µM (active)
3,ClC1=C(Cl)C(Cl)(Cl)C(Cl)=C1Cl,10 µM (active)
4,Nc1ccccc1C(=O)OCCc1ccccc1,inactive
5,O=[N+]([O-])C(Br)Br,20 µM (active)
6,Cc1ccccc1,inactive
7,C#CCO,inactive
8,OC(c1ccc(Cl)cc1)(c1ccc(Cl)cc1)C(Cl)(Cl)Cl,inactive
9,c1ccc2cc3c(cc2c1)-c1cccc2cccc-3c12,inactive
10,c1cc(OCC2CO2)cc(OCC2CO2)c1 (stereo not given),50.1 µM (active)
11,COP(=O)(OC)O/C(=C\Cl)c1cc(Cl)c(Cl)cc1Cl,inactive
12,FC(F)(F)c1ccc(Cl)cc1,inactive
13,CCCCCCCCn1sccc1=O,6.31 µM (active)
14,CC(=O)[O-].CC(=O)[O-].O.O.[Cd+2],inactive
15,O=C(O)C1C(C(=O)O)C2(Cl)C(Cl)=C(Cl)C1(Cl)C2(Cl)Cl (stereo not given),inactive
16,C[C@@H]1CC[C@@]2(OC1)O[C@H]1[C@@H](O)[C@H]3[C@@H]4CC[C@H]5C[C@@H](O[C@@H]6O[C@H](CO)[C@H](O[C@@H]7O[C@H](CO)[C@@H](O)[C@H](O[C@@H]8OC[C@@H](O)[C@H](O)[C@H]8O)[C@H]7O[C@@H]7O[C@H](CO)[C@@H](O)[C@H](O[C@@H]8O[C@H](CO)[C@@H](O)[C@H](O)[C@H]8O)[C@H]7O)[C@H](O)[C@H]6O)[C@H](O)C[C@]5(C)[C@H]4CC[C@]3(C)[C@H]1[C@@H]2C,25.1 µM (active)
17,N#CSCSC#N,10 µM (active)
18,O=[N+]([O-])c1cc(C(F)(F)F)cc([N+](=O)[O-])c1Cl,50.1 µM (active)
19,CC/C(=C(\c1ccccc1)c1ccc(OCCN(C)C)cc1)c1ccc(O)cc1,50.1 µM (active)
20,CN(C)c1ccc(N=O)cc1,2.51 µM (active)
21,O=Nc1ccc(Nc2ccccc2)cc1,10 µM (active)
22,N#CC(Cl)Cl,39.8 µM (active)
23,ClC1=C(Cl)C2(Cl)C3C(Cl)C(Cl)CC3C1(Cl)C2(Cl)Cl (stereo not given),inactive
24,Clc1ccc(C(c2ccc(Cl)cc2)C(Cl)Cl)cc1,inactive
25,Oc1c(Br)c(Br)c(Br)c(Br)c1Br,inactive

# — PubChem BioAssay (NCATS)
